# Screening results: PubChem, National Center for Advancing Translational Sciences (NCATS)
# FLuc counter: qHTS profiling assay for firefly luciferase inhibitor/activator using purifed enzyme and Km concentrations of substrates (counterscreen for miR-21 project) | actives 6.9% (n = 360,000) | Luciferin 4-monooxygenase (Photinus pyralis), P08659 | Potency, µM (series often up to 57.5 µM), for the others: at the highest dose activity change, negative = inhibition, hits mostly inhibitors | purified FLuc, Km substrates, luminescence inhibition;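 also: plate controls were vehicle for no effect and reference inhibitor for full effect; nearly all actives have a fitted effect of over 55% in size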
# Target sequence (P08659 whole entry, looked up): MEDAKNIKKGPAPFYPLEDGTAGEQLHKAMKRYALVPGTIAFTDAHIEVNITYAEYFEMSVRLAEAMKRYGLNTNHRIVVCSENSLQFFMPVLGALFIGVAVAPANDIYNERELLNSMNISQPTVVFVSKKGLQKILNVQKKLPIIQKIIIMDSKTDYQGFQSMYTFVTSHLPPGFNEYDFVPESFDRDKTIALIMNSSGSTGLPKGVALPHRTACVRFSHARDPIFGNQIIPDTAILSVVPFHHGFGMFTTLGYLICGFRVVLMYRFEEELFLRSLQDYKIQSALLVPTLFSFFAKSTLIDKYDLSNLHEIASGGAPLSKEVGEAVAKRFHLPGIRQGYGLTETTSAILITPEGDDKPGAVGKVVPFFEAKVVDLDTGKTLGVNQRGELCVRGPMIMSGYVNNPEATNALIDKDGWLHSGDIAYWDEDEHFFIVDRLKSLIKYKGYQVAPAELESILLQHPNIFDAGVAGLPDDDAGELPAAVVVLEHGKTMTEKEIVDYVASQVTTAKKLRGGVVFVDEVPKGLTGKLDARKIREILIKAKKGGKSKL
#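 Purified P. pyralis luciferase, 10 nM final, with Km-level 10 uM D-luciferin and 10 uM ATP in 50 mM Tris acetate pH 7.5, 10 mM Mg acetate, 0.01% Tween-20, 0.05% BSA; 6-point qHTS titration about 60 µM downward; luminescence read.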
# NPC1 promoter act: qHTS Assay for NPC1 Promoter Activators | Huh7 NPC1 promoter luciferase reporter, 24 h | actives 2.4% (n = 320,000) | Potency, µM (titrated, usually from 9.22 µM), without a hit: at the highest dose activation, actives largely listed as activators; also: % of control where 0% means no effect; nearly all actives have a fitted effect of over 60% in size
#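 Stably transfected Huh7 (NPC1 promoter→luciferase), 1500 cells/well in Opti-MEM + 10% FBS, 2 h settle, then compound 24 h at 37 °C. Luminescence after 10 min with Amplite reagent.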
# Rab9 promoter act: qHTS Assay for Rab9 Promoter Activators. Huh7 Rab9 promoter-luciferase reporter, luminescence, 24 h. Potency, µM (series often up to 9.22 µM), inactives show top-dose activation, negative = inhibition, most hits filed as activators. actives 2.8% (n = 320,000); also: % of control where 0% means no effect; nearly all actives have a fitted effect of over 60% in size
#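 Luminescence read-out: Huh7 cells stably expressing Rab9-luciferase, treated 24 h with compound at 37 °C, then lysed with luciferase reagent for 10 min at ambient before reading.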
# ELG1 genotoxic: qHTS screen for small molecules that induce genotoxicity in human embryonic kidney (HEK293T) cells expressing luciferase-tagged ELG1. actives 1.3% (n = 330,000). Potency, µM (titrated, usually from 46 µM), for the others: at the highest dose activity change, positive = activation, usual class: activators. HEK293T ELG1-luciferase reporter, luminescence, 16 h; also: % of control where 0% means no effect; nearly all actives have a fitted effect of over 60% in size
#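 Reporter readout depends on ELG1 protein level, which increases with genetic stress. After 16 hr compound exposure at 37 °C, luciferase activity was quantified using ONE-Glo.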
# SMN2 splice up: qHTS Assay for Enhancers of SMN2 Splice Variant Expression; HEK293 SMN2-luciferase splicing reporter, luminescence, 30-36 h; Potency, µM (top dose mostly 46.1 µM), inactives show at the highest dose activity change, positive = activation, hits mostly activators; AID 1458, 2008; actives 2.8% (n = 210,000); also: % of control where 0% means no effect; nearly all actives have a fitted effect of over 55% in size
#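 HEK293 cells carry an SMN2 minigene-luciferase reporter in which exon 7 inclusion puts luciferase in frame. Cells were seeded at 2000 cells/well, attached for 10-12 hours, then exposed to compounds for 30-36 hours at 37C before ONE-Glo luminescence.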
# Starred values were filed as active, the others as inactive; ? = inconclusive; · = not tested or not shown; [ ] = remark or other dose. Hits are enriched below; roughly 7.5% of the tested compounds scored in any of these assays. Calls follow the shape of the dose curve; as a rule, active = well fitted curve in the direction sought with a large enough effect; inconclusive = small, poorly fitted or top-dose-only effect, or another doubt; inactive = no such curve, though single readings can be large; an effect the other way counts as inactive or inconclusive. Potency is read from the fitted curve at half-maximal effect.
SMILES,FLuc counter,NPC1 promoter act,Rab9 promoter act,ELG1 genotoxic,SMN2 splice up
Cc1nn(C(C)(C)C)c(C)c1/C=N/OC(=O)Nc1ccc(Cl)c(Cl)c1,0.19µM*,-24%,-38%,-12%,·
CN1CC=C(/C=C/c2ccc(-c3ccccc3)cc2)CC1,4.3µM*,3.2µM*,?,?,·
COc1ccc(C[C@@H](N)c2ccc(OC)cc2)cc1,·,·,·,·,-10%[9.22 µM]
CCc1ccc(N2C(=O)NC(=O)/C(=C\c3cccn3CCOc3ccc(C(C)C)cc3)C2=O)cc1,-1%,-11%,?,10µM*,-65%
Cc1cc(C)cc(N2C(=O)NC(=O)/C(=C/c3cccn3-c3ccc(Cl)cc3)C2=O)c1,0%,7%,2%,-16%,14%
CN1C(=O)C(=Cc2ccccc2OCc2ccc(Cl)cc2)C(=O)N(C)C1=O,9.5µM*,-3%,1%,?,?
CN(C)C(=O)Oc1ccc2ccccc2c1Cl,?,14%,15%,?,-24%
CCOc1cc(C=C2C(=O)NC(=O)NC2=O)ccc1OCC(=O)N1CCOCC1,0%,-2%,-2%,1%,-2%
O=C1NC(=O)C(=Cc2ccc(-c3ccc(F)cc3O)o2)C(=O)N1,13µM*,-2%,-2%,1%,·
O=C(CN1CCCC1=O)Nc1ccccc1,2%,-1%,-3%,3%,7%
c1ccc(-c2nc(N3CCOCC3)s[n+]2-c2ccccc2)cc1,7.6µM*,2%,-1%,13%,12%
CC1CN(c2ccc([N+](=O)[O-])c(N3CCCCC3)c2)CCN1 (stereo not given),-3%,-2%,-2%,-2%,·
Cc1ccccc1-n1c(C)cc(/C=C2/C(=O)NC(=O)N(Cc3ccco3)C2=O)c1C,19µM*,-2%,-1%,5%,4%
O=C(Oc1ccc(Cl)c2ccccc12)N1CCCCC1,17µM*,12%,5%,?,2%
COc1ccc(P2(=O)Nc3ccccc3N2)cc1,7.6µM*,-3%,-4%,17%,24%
Cc1ccc(NC(=O)N(Cc2ccc3c(c2)OCO3)C2CCN(Cc3ccccc3)CC2)cc1C,-6%,·,·,·,·
Cc1ccc(Cn2nc(C(=O)Nc3ccc(Br)cc3)cc2C)cc1,9.5µM*,-13%,-11%,21µM*,·
CCCCN1CC(O)=C(c2nc3ccccc3s2)C1=N,?,?,?,11%,5%
CCOC(=O)c1ccc(N=C(CC)c2c(O)n(C)c(=O)n(C)c2=O)cc1,-1%,0%,-10%,9%,·
CN(C)C(Cc1ccccc1)C(=O)c1c[nH]c2ccccc12 (stereo not given),24µM*,-1%,1%,0%,·
COc1ccccc1N=Cc1c(O)n(C)c(=O)n(C)c1=O,7.6µM*,5%,12%,17%,-13%
C=CCN1C(=O)/C(=C/c2ccc(Br)s2)C(=O)NC1=S,?,-8%,-5%,?,·
Cc1ccc(-n2c(C)cc(/C=C3/C(=O)NC(=O)N(C)C3=O)c2C)cc1,0.6µM*,-1%,-2%,1%,-6%
CCCCCn1c(=O)c(C(=O)NCc2ccc(Cl)cc2)c(O)c2ccccc21,-1%,1%,1%,-10%,·
Nc1cc(Cl)ccc1Cl,·,·,·,·,2%
SMILES,FLuc counter,NPC1 promoter act,Rab9 promoter act,ELG1 genotoxic,SMN2 splice up
O[C@H]1C2CCC1C(N1CCCCC1)CC2 (stereo not given in full),1%,-4%,-4%,0%,·
O=c1c2ccccc2[nH]c(=S)n1-c1ccc2c(c1)OCCO2,11µM*,?,?,15%,·
Oc1ccc2c3c1O[C@H]1c4[nH]c5ccccc5c4C[C@@]4(O)[C@@H](C2)N(CC2CC2)CC[C@]314,4%,-4%,-6%,-4%,·
O=C(Nc1ccc(OC(=O)N2CCCCC2)cc1)N1CCOCC1,4%,-5%,2%,1%,·
Cc1ccc(N2C(=O)CC(=O)NC2=O)c(C)c1,4%,-1%,0%,2%,·
Cc1ccc(NC(=O)c2snnc2C)cc1Cl,-12%,-4%,-1%,18%,-3%
OCCNc1c2c(nc3ccccc13)CCCC2,3%,-1%,-10%,-4%,-17%
COc1cc(N2CCOCC2)ccc1/C=C1\C(=O)NC(=O)N(Cc2ccc3c(c2)OCO3)C1=O,17µM*,-6%,-6%,1%,4%
Cc1cc(/C=C2\C(=O)NC(=O)N(Cc3ccco3)C2=O)c(C)n1-c1ccc(C(=O)O)cc1,-2%,-3%,4%,5%,·
COC(=O)C1=C(c2ccc(OC(F)(F)F)cc2)C[C@@H]2CC[C@H]1N2C(=O)NCCCOC(C)C,-3%,1%,-2%,-1%,·
COc1ccc(Cl)cc1N=Cc1c(O)n(C)c(=O)n(C)c1=O,1%,-2%,1%,2%,·
CCCC[N+]12CCC(CC1)C(C(O)(c1ccccc1)c1ccccc1)C2 (stereo not given),0%,-5%,-9%,-1%,·
CCOc1ccc(-c2cc(C)[n+](CCN3CCOCC3)c(-c3ccc(OCC)cc3)c2)cc1,-1%,-3%,-4%,-13%,·
O=C(COC(=O)Cc1ccccc1)Nc1ccc(SC(F)F)cc1,19µM*,-6%,-5%,3%,14%
Cn1c(=O)c2nncnc2n(C)c1=O,-2%,1%,-6%,2%,-12%
Cc1ccc(N)c(N)c1,5.4µM*,-3%,-1%,?,3.5µM*
COC(=O)C(O)(c1ccc(NC(=O)Oc2ccccc2)cc1)C(F)(F)F (stereo not given),15µM*,1%,-1%,2%,18%
Cc1ccc(/C=C2\C(=O)NC(=O)N(CCc3ccc(F)cc3)C2=O)o1,-9%,0%,1%,?,10%
CSCc1nnc2n1-c1ccc(Cl)cc1C(c1ccccc1)=NC2,4%,-1%,10%,1%,22%
CN1C(=O)/C(=C/c2ccc(Cl)s2)C(=O)NC1=S,?,0%,6%,17%,·
O=C(C1CC(c2ccc(Cl)c(Cl)c2)=NO1)N1CCC2(CC1)OCCO2 (stereo not given),15µM*,2.2µM*,2µM*,7.3µM*,13µM*
O=C(C1CC(c2ccc(F)cc2)=NO1)N1CCC2(CC1)OCCO2 (stereo not given),17µM*,29%,?,21µM*,-28%
Cc1c(OC(=O)N(C)C)ccc2c1O/C(=C\c1ccco1)C2=O,0.48µM*,?,4µM*,13%,·
CN1C(=O)C(=Cc2ccc(Sc3ccccc3)o2)C(=O)N(C)C1=O,?,-3%,-5%,13%,-2%
C/C(=N\NC(=O)c1ccccc1O)c1c(O)n(Cc2ccccc2)c(=O)[nH]c1=O,11µM*,-3%,-3%,4%,·
CCCCCCOc1ccc(CN2CCN(CCO)CC2)cc1,19µM*,2.2µM*,4µM*,8.2µM*,15%
